BoNT F protease – inhibitors of Botulinum neurotoxin F light chain protease | Multiplex microsphere protease cleavage assay, flow cytometry | inhibition, % at 10 µM | actives 0.22% (n = 360,000) | AID 588497; in the data active = inhibition above about 35%, passing the limit was not always enough; inconclusive = no clear call, values can overlap the other calls
BoNT A protease – BoNT A light chain protease inhibition; multiplex microsphere protease substrate cleavage, flow cytometry; inhibition, % at 10 µM; actives 0.17% (n = 360,000); AID 588499
3CLpro inhibitor – SARS-CoV 3CLpro protease inhibition; P0C6X7; recombinant SARS-CoV 3CLpro, quenched FRET peptide cleavage; inhibition, % at 6 µM; actives 0.14% (n = 290,000); AID 1706; in the data active = inhibition above about 12%
VHR inh abs – blocks human VHR1 dual specificity phosphatase; actives 0.52% (n = 290,000); recombinant VHR phosphatase, pNPP absorbance; P51452; inhibition, % at 13.3 µM; in the data active = inhibition above about 50%
Anthrax LF prot – inhibitors of Bacillus anthracis lethal factor protease. P15917. inhibition, % at 10 µM. actives 0.12% (n = 360,000). multiplex microsphere protease cleavage assay, LF
Target sequence (P15917 whole entry, looked up): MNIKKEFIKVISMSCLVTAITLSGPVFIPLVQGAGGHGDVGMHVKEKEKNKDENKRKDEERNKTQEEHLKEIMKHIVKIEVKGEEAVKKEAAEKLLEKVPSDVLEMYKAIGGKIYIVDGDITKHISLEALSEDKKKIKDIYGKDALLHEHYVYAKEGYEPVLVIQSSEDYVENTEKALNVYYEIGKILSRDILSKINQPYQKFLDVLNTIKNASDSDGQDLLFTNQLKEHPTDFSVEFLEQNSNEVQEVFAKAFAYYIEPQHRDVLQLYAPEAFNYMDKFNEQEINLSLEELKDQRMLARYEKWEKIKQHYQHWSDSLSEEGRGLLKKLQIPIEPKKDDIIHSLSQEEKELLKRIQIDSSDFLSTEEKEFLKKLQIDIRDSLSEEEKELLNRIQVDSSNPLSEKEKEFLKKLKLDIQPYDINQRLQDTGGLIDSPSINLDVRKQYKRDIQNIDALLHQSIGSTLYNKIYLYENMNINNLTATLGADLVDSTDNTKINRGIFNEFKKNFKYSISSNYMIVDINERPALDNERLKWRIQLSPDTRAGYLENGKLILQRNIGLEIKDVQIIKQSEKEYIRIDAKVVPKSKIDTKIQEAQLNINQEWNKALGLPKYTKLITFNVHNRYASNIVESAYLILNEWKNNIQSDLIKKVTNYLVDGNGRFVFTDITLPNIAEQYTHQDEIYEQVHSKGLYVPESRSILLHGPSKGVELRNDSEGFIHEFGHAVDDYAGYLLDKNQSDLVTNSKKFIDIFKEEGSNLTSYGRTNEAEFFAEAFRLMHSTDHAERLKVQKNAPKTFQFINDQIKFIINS
Autofluor counter – flagged as autofluorescent in microsphere protease counterscreen. compound autofluorescence counterscreen, microsphere flow cytometry; stronger effect = higher value. actives 3.1% (n = 360,000). fluorescence intensity (concentration not given with the values); in the data active = fluorescence intensity above about 16000; inconclusive = no clear call, values can overlap the other calls
Hits are given with their value; – = inactive; ? = inconclusive; · = not tested or not shown. Hits are enriched below; roughly 3.9% of the tested compounds scored in any of these assays. Cut-off read from the data, not from the text of the source, unless noted: active = inhibition above about 30%; inconclusive = no clear call, values can overlap the other calls; inactive = below that.

SMILES | BoNT F protease | BoNT A protease | 3CLpro inhibitor | VHR inh abs | Anthrax LF prot | Autofluor counter
COc1ccc(-n2nc3c(N4CCC(C(=O)NCc5ccccc5C)CC4)nnc(C)c3c2C)cc1 | – | – | – | – | – | –
Cn1cnc([N+](=O)[O-])c1NCc1ccccc1 | 40.0 | – | – | – | ? | –
CCn1c(=O)[nH]c2cc(C(=O)N3CCN(c4ccccc4)CC3)ccc2c1=O | – | ? | – | – | – | 22918
CCc1ccc2c(c1)C1(SC(NC(C)=O)=NN1C(C)=O)C(=O)N2CC (stereo not given) | – | – | – | – | – | –
N#Cc1ccc(NC(=O)COC(=O)CCc2nc3ccccc3c(=O)[nH]2)cc1 | – | – | – | – | – | 26617
Cc1ccc(S(=O)(=O)N2CCSC2C(=O)O)cc1 (stereo not given) | – | – | – | – | – | –
CCOC(=O)N1CCN(C(=O)c2ccc3c(=O)n(Cc4ccccc4OC)c(=S)[nH]c3c2)CC1 | – | – | – | – | – | 16581
O=C(CSc1nc2sc3c(c2c(=O)n1-c1ccccc1)CCCC3)NCc1ccco1 | – | – | – | – | – | –
CC1(C)CC(=O)C=C(NC2CCCC(O)C2)C1 (stereo not given) | – | – | · | · | – | –
Cc1cc(NC(=O)c2nn3cccnc3c2Cl)no1 | – | – | – | – | – | 21821
Cc1ccc(Cl)c(OCC(=O)NCc2ccco2)c1 | – | ? | – | – | – | 21508
CCOC(=O)c1cc(C(=O)Nc2ccc(C)c(F)c2)nn1C | – | – | – | – | – | 21479
O=C(COC(=O)c1cncc(Br)c1)NC1CCCCCC1 | – | 31 | – | – | – | –
O=C(O)CSc1ncccc1C(=O)O | – | – | – | – | – | –
COc1ccc(C)cc1S(=O)(=O)N1CCN(C(=O)c2ncoc2-c2ccc(F)cc2)CC1 | – | – | – | 52.9 | – | –
S=c1[nH]nc(C2CCCCC2)n1/N=C/c1ccc(Br)s1 | 39 | ? | – | – | – | –
O=C(Nc1ccc(N2CCOCC2)c(Cl)c1)c1cccc(-n2cnnc2)c1 | – | – | – | – | – | –
O=c1c2cc(N3CCOCC3)ccc2[nH]c(=S)n1Cc1ccco1 | ? | ? | · | – | ? | ?
O=C(/C=C/c1ccc(Cl)c(Cl)c1)NCc1ccco1 | 35 | – | – | – | – | –
Cc1cc(=O)[nH]c(N2CCCNCC2)n1 | – | – | – | 54 | – | –
Cc1cn2c(N)c(C=C3C=C(Cl)C(=O)C(Cl)=C3)c(=O)nc2s1 | 141 | – | – | – | 32 | 26112
COC(=O)CC1COc2ccccc2N1C(=O)c1ccc(C(C)(C)C)cc1 (stereo not given) | – | ? | – | – | – | 20115
CCOC(=O)CSc1nc2ccccc2c(=O)n1Cc1ccco1 | – | – | – | – | – | –
CCCCCNC(=O)c1ccccc1SC | – | – | – | – | – | 16772
CN(C)c1nc(N)nc(CSc2nnnn2-c2ccc(F)cc2)n1 | – | – | – | – | – | 23095
SMILES | BoNT F protease | BoNT A protease | 3CLpro inhibitor | VHR inh abs | Anthrax LF prot | Autofluor counter
O=C(OCC#CCSc1nc2ccccc2o1)c1ccco1 | – | ? | – | – | – | 22148
Cc1cc(C)nc(S/C=C/C(=O)c2ccccc2F)n1 | – | – | – | – | – | –
CCCCOP(=O)(OCCCC)C1(C)CC(=O)CC(C)(C)C1 (stereo not given) | – | – | · | · | – | –
CN(CC(=O)NCCc1ccc(F)cc1)Cc1cccc(Cl)c1 | – | – | – | – | – | –
CC1=C(C(=O)N(C)C)CC(CC(=O)NCCc2ccccn2)C(=O)N1Cc1ccc(C(C)(C)C)cc1 (stereo not given) | – | – | · | · | – | –
Cc1nc2cc(F)ccc2n1C1CCN(S(=O)(=O)c2ccccc2)CC1 | – | – | – | – | – | –
COC(=O)c1ccc2c(=O)n(-c3ccc(OC)cc3)c(=S)[nH]c2c1 | – | – | – | – | – | –
S=C(Nc1cccc(Cl)c1)N1CCOCC1 | – | – | – | – | – | 22806
CCN(C(=O)CSc1nnc(SC(C)C)s1)C1CCS(=O)(=O)C1 (stereo not given) | – | – | · | · | – | –
O=C(N/N=C/c1c(O)ccc2ccccc12)c1ccc(CO)nc1 | 40 | – | – | – | – | –
CC(CN1CCOCC1)OC(=O)c1ccccc1 (stereo not given) | ? | ? | – | – | – | –
Cc1cc(-c2nnc(CCC(=O)NCc3ccc(OC(F)(F)F)cc3)o2)no1 | – | – | – | – | – | –
Cc1ccc(CC(=O)NCC(C)C)cc1 | – | – | – | – | – | 22914
Cc1cc(C)c(C#N)c(SCc2ccccc2)n1 | – | – | – | – | – | –
COc1ccccc1N(CC(=O)N1CCc2ccccc2C1)S(C)(=O)=O | – | – | – | – | – | –
Cc1c(C(=O)NC2CCOC2)oc2c(F)cccc12 (stereo not given) | – | – | – | 52.7 | – | –
C=CCn1cc(C(=O)NCCCOCC)c(=O)c2cc(S(=O)(=O)N(CC)CC)ccc21 | – | – | – | – | – | 23558
CSc1ccccc1C(=O)NCCSc1ccccc1 | – | – | – | – | – | 16492
Cc1ccc(S(=O)(=O)NC(=O)C2(C)CCN2C(=O)Cc2ccc(Cl)cc2Cl)nc1 (stereo not given) | – | – | · | · | – | –
COc1cc(-c2nn3c(C4CCCCC4)nnc3s2)cc(OC)c1OC | – | – | – | – | – | –
Cc1ccc(OCCSc2nnc(-c3ccncc3)n2C)cc1 | – | – | – | – | – | 22301
CCOC(=O)c1sc(=S)n(-c2ccc(C)cc2)c1N | – | – | – | – | – | –
CCCOc1cccc(C(=O)N(Cc2ccc(OC)c(OC)c2)C2CCS(=O)(=O)C2)c1 (stereo not given) | – | – | – | – | – | 23243
NC(=O)c1sc2nnc(-c3ccccc3)c(-c3ccccc3)c2c1N | ? | – | – | – | – | 17320
CCOC(=O)N1CCC(N2C(=O)c3ccccc3C2Nc2ccc(S(=O)(=O)N(CC)CC)cc2)CC1 (stereo not given) | – | – | – | – | – | –
SMILES | BoNT F protease | BoNT A protease | 3CLpro inhibitor | VHR inh abs | Anthrax LF prot | Autofluor counter
COc1ccc(-n2cnc3cc(NCc4ccccn4)ccc32)cc1 | – | – | – | – | – | 18683
CC1CN(CCOc2ccc(F)cc2)CC(C)O1 (stereo not given) | 36 | – | – | – | – | –
COc1ccc(C(CNC(=O)COc2ccc(Cl)c(C)c2)N2CCCCC2)cc1 (stereo not given) | – | – | – | – | – | –
Cc1cc(C)cc(C(=O)N(CCc2ccccc2)C2CC3CCC(C2)N3C)c1 (stereo not given) | – | – | – | – | – | –
CCOC(=O)Cn1nc(-c2ccccc2)ccc1=O | – | – | – | – | – | 23084
COC(=O)c1ccc(C(=O)OC)nc1 | 35.4 | – | – | – | – | –
Cc1nc(SCC(=O)CC(=O)OC(C)C)c(C#N)c(C)c1C | – | – | – | – | – | –
COc1ccccc1CNCC(O)(c1ccc(Cl)cc1)c1ccc(Cl)cc1 | – | ? | – | – | – | 23819
Cc1ccc(C)c(OCC(=O)Nc2cc(NC(=O)COc3cc(C)ccc3C)cc(C(=O)O)c2)c1 | – | – | – | – | – | –

Screening results (PubChem)
